# The list is not random: actives were taken first. Their share in the collection is about 1.7%.
# TRPML1 inh – human mucolipin-1 channel inhibition; activity change, negative = inhibition, % (test concentration not listed); AID 624415; Q9GZU1; 390,000 tested, 0.02% active; TRPML1-inducible cells, Ca2+ dye fluorescence, FDSS; stronger effect = lower value; inhibition of EC80 agonist-evoked calcium signal; in the data active = activity change below about -50%; inconclusive = between about -30% and that limit;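 note: stimulus is agonist 54-4 at its EC80 concentration; % is set by controls: 0 for no effect and ±100 for the full control effect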
#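 Tet-induced TRPML1-DL cells loaded with Ca8 no-wash calcium dye were read kinetically on FDSS. Compound addition was followed by EC80 agonist 54-4 (4 uM final); inhibition was read over 110 s.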
# TRHR enhancer – TRH receptor (human) allosteric enhancement; P34981; TRHR cells, fluo-8 calcium fluorescence, EC20 TRH enhancement; enhancement, % at 2 µM; 360,000 tested, 0.66% active; in the data active = enhancement above about 30%; note: 0% is about no effect
# Target sequence (P34981 whole entry, looked up): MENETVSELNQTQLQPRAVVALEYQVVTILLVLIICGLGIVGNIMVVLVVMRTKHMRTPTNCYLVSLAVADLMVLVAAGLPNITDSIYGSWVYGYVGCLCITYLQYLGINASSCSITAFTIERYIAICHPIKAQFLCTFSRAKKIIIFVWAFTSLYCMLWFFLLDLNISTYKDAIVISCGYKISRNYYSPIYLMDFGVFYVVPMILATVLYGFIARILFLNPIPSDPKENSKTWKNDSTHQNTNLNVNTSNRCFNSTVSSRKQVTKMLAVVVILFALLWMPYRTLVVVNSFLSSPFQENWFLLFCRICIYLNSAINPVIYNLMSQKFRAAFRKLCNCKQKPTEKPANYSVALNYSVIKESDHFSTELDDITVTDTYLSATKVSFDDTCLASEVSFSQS
#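 TRHR-expressing cells loaded with fluo-8 calcium dye were read kinetically (ex 480/em 530) during compound addition, then stimulated with an EC20 of TRH (10 nM final). Enhancement of the Gq-mediated intracellular calcium response was scored.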
# TRPML1 ag – activates the human TRPML1 channel; Q9GZU1; TRPML1-expressing cells, Ca2+ dye fluorescence, FDSS; activation, % (no concentration beside the values); 410,000 tested, 0.12% active; in the data active = activation above about 50%; inconclusive = mostly about 30% to 49%; note: 0% is about no effect
#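 Kinetic FDSS Ca2+ read in Tet-induced TRPML1-DL cells (ABD Ca8 dye plus quencher, 45-90 min RT loading): baseline, then compound, then 110 s agonist window; EC80 agonist 54-4 at 4uM final added afterwards for a 110 s antagonist window.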
# KCNH2 WT inh – KCNH2 (human, wildtype) channel inhibition; Q12809; U2OS, BacMam KCNH2, thallium flux FluxOr; stronger effect = lower value; activity change, % at 1.84 µM; 340,000 tested, 0.37% active; AID 720551;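 active = maximum activity change below -70%; inconclusive = maximum activity change between -70% and -50%; inactive = maximum activity change above -50%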; note: % is set by controls: 0 for no effect and ±100 for the full control effect
#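 U2OS cells transduced with wild-type KCNH2 virus are loaded with FluxOr dye for 45 min, and thallium flux is measured in kinetic reads before and after stimulation buffer. Rate constants are normalized to DMSO controls.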
# KCNH2 3.1 block – inhibitors of human KCNH2 3.1 potassium channel isoform; U2OS KCNH2 3.1, thallium flux FluxOr; stronger effect = lower value; activity change, % (tested at about 1.8 µM); 340,000 tested, 0.95% active; AID 720553;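 active = maximum activity change below -70%; inconclusive = maximum activity change from -70% to -50%; inactive = maximum activity change above -50%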;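 note: thallium influx rate constant from kinetic fluorescence after stimulation buffer; % is set by controls: 0 for no effect and ±100 for the full control effect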
#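 U2OS cells transduced with KCNH2 3.1 mutant virus (1.77 x 10^8 /mL, 4 h), plated overnight at 37 C, loaded 45 min with FluxOr dye plus Red40 quencher. Thallium flux rate constant from kinetic reads after stimulation buffer, normalised to controls.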
# TRHR agonist – TRH receptor (human) agonism. TRHR cells, calcium flux fluo-8, FDSS agonist mode. activation, % at 2 µM. 360,000 tested, 0.18% active; in the data active = activation above about 30%; note: 0% is about no effect
#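 Agonist-mode FDSS calcium read (Ex 480/Em 530, 1 s cycles) in 1536-well TRHR cells with fluo-8 dye, after 10-cycle baseline and 23 nL compound addition; TRH at EC20 (10 nM final) added afterwards for the enhancer phase.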
# Starred values were filed as active, the others as inactive; ? = inconclusive; nt = not tested or not shown; ! = not confirmed by another sample.
SMILES,TRPML1 inh,TRHR enhancer,TRPML1 ag,KCNH2 WT inh,KCNH2 3.1 block,TRHR agonist
CCCNC(=O)c1ccc(N2CCC3(CC2)CC(c2ccccc2)=NO3)c(NC(=O)Cc2ccc(F)cc2)c1,17,-6,-1,?,-77*,0
Cc1ccc(S(=O)(=O)N(C)C[C@H]2OCCCC[C@H](C)Oc3ccc(NC(=O)Nc4cccc5ccccc45)cc3C(=O)N([C@@H](C)CO)C[C@H]2C)cc1,3,nt,1,-4,3,nt
Cc1cc2oc(=O)cc(CN3CCC(C)CC3)c2cc1Cl,7,30*,0,-11,-4,0
Cc1ccc(C)c(N(C(=O)CNC(=O)c2ccco2)C(C(=O)NCC2CCCO2)c2ccccc2)c1 (centres undefined),-12,0,2,-5,-75*,0
COc1ccc(S(=O)(=O)c2cc(NS(=O)(=O)c3ccc(Cl)cc3)c(C)c(C)c2O)cc1,-1,-2,0,nt,nt,-1
CCOc1ccc(C(=O)Nc2cc(-c3nc4ccccc4[nH]3)ccc2C)cc1[N+](=O)[O-],-2,5,1,-31,-86*,0
COc1ccc(N2CC(C(=O)Nc3ccccc3C(=O)NC3CC3)CC2=O)cc1 (centres undefined),9,3,0,0,13,0
CCC(=O)c1ccc(OCC(O)CN(CCc2ccccc2)Cc2ccccc2)cc1 (centres undefined),-6,13,0,-6,-70*,3
Cc1cc(C)n(-c2nc3ccccc3nc2N2CCN(C(=O)c3ccc(Cl)cc3)CC2)n1,3,30*,1,5,-4,-1
COc1ccccc1Nc1nc(N)nc(CN2CCN(Cc3ccccc3)CC2)n1,-10,-6,-1,-21,-77*,0
C=C1CCN([C@@H](CC(C)C)C(=O)NCc2ccc(Cl)cc2)S(=O)(=O)c2ccccc21,-3,nt,1,5,1,nt
CN(Cc1ccccc1)c1ncnc2sccc12,38,0,1,-124*,-7,-2
Cc1ccc(S(=O)(=O)Nc2cccnc2)cc1C,-8,5,-1,5,11,1
Cc1cc(C)cc(OCCn2ccnc2)c1,-1,35*,0,3,-10,0
COc1ccc2c(n1)Sc1nc3ccccc3nc1N2,-7,10,82*,-13,-7,90*
Cc1cc(C)cc(NC(=O)Nc2ccc(-n3ccc(C(F)(F)F)n3)cc2)c1,2,-6,3,10,-3,2
O=C1C(=NO)CC(c2ccccc2)N1c1ccccc1 (centres undefined),12,nt,2,-5,-28,nt
CCOc1ccccc1NC(=O)CCNC(=O)C1CCN(S(=O)(=O)c2ccccc2)CC1,13,nt,0,4,13,nt
C[C@H](NS(=O)(=O)c1ccc(Cl)cc1)C(=O)OCC(=O)Nc1cc(S(=O)(=O)N2CCOCC2)ccc1Cl,-22,nt,2,9,-6,nt
COc1ccc(C)cc1NC(=O)C1CCCN(S(=O)(=O)c2ccc3[nH]c(=O)ccc3c2)C1 (centres undefined),12,47*!,-1,1,7,-1
Cc1nnc(N2CCC(C(=O)NC3CCCCC3)CC2)c2nn(-c3ccccc3)c(C)c12,-58*,0,2,nt,nt,-1
CCOC(=O)N1CCC2CC1c1cc(-c3cccc(OC)c3)ccc12 (centres undefined),8,nt,0,-116*,-15,nt
Nc1nn(-c2ccccc2)nc1C(=O)OCc1c(F)cccc1Cl,-3,-5,2,nt,nt,-1
CN1CCN(c2nc3nonc3nc2N2CCN(C)CC2)CC1,0,32*,4,7,-26,0
COC(=O)C1CCN(C(=O)COC(=O)c2ccc(=O)n(Cc3ccccc3)n2)CC1,-2,1,0,-3,6,0
COc1ccccc1CNC(=O)C1(c2cccs2)CCOCC1,-6,-3,0,nt,nt,0
O=C1CC(NS(=O)(=O)c2ccccc2F)CN1c1ccc2c(c1)OCCO2 (centres undefined),9,5,0,-2,-6,0
Cc1ccn2c(Cc3ccccc3)c(-c3ccc(Br)cc3)nc2c1,63,nt,2,-18,-74*,nt
Cc1cc(-c2cc(-c3ccccc3)on2)nc(NC2CCCC2)n1,21,-1,1,0,-70*,0
CCCNc1c(F)c(F)c2c(C)c3ccccc3nc2c1F,-2,9,1,-3,10,34*

# High-throughput results from PubChem.
